Vaccinia mCherry: inhibitors of vaccinia virus infection (mCherry reporter signal); Vaccinia virus mCherry reporter infection, fluorescence; Potency, µM (series often up to 36.5 µM), for the others: at the top dose activity change, negative = inhibition, hits mostly inhibitors; 310,000 compounds, 0.63% hits; calls by dose curve; tested in A549 cells; further: potency means the concentration at half of the fitted maximal effect; nearly all actives have a fitted effect of over 35% in size
HCV inhibitor: HCV inhibition. Huh7.5.1 HCVcc-Cre infection, luciferase reporter, 44 h. Potency, µM (doses to about 41.8 µM), inactives show top-dose activity change, negative = inhibition, most hits filed as inhibitors. 340,000 compounds, 3.4% hits. AID 651820; active means well fitted inhibition curve with a large enough effect; inconclusive means small, poorly fitted or top-dose-only effect, or another doubt; inactive means no such curve, though single readings can be large or run the other way; further: potency means the concentration at half of the fitted maximal effect
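Infectious HCVcc-Cre (~0.5 moi) was added to cells just after compound, with cells seeded 4 h earlier at 1,000 per well. Luciferase activity after 44 h culture reported infection; substrate was incubated 15 min at room temperature before reading.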
LASV entry inh: inhibitors of Lassa virus binding or cell entry. Lassa virus pseudotype entry inhibition, cell reporter. Potency, µM (doses to about 37.9 µM), without a hit: at the highest dose activity change, negative = inhibition, actives largely listed as inhibitors. 300,000 compounds, 1.2% hits. AID 540256; calls by dose curve; tested in HEK293 cells; further: potency means the concentration at half of the fitted maximal effect; nearly all actives have a fitted effect of over 50% in size
MARV entry inh: inhibitors of Marburg virus binding or cell entry; Marburg virus pseudotyped entry inhibition, cell reporter; Potency, µM (top dose mostly 37.8 µM), inactives show at the highest dose activity change, negative = inhibition, usual class: inhibitors; 300,000 compounds, 1.8% hits; calls by dose curve; tested in HEK293 cells; further: potency means the concentration at half of the fitted maximal effect
HCMV antiviral: inhibitors of human cytomegalovirus; HFF cells, HCMV-luciferase reporter, 72 h; hits give low values; activity change, negative = inhibition, % at 57.5 µM; 410,000 compounds, 4.5% hits; in the data active means activity change below about -60%; inconclusive means no clear call, values can overlap the other calls; inactive means above about -39%
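Two compound doses tested in HFFs infected with HCMV-luciferase, MOI 1 PFU/cell, 72 h at 37C. Lysate luminescence read with OneGlo; data normalized against buffer-only and 10uM Salinomycin inhibitor controls.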
VACV Venus inh: inhibitors of vaccinia virus (Venus reporter). Vaccinia virus Venus reporter expression, fluorescence. Potency, µM (series often up to 36.5 µM), without a hit: top-dose activity change, negative = inhibition, hits mostly inhibitors. 330,000 compounds, 0.46% hits. AID 720580; calls by dose curve; tested in A549 cells; further: potency means the concentration at half of the fitted maximal effect; nearly all actives have a fitted effect of over 30% in size
Numbers without * were called inactive; i = inactive; u = inconclusive; x = no result given; [ ] = dose if it differs, or a comment. Compounds with a hit are over-represented: about 7.8% of the library has one in this group of screens. On the % scale 0 is the no-effect control and ±100 the full control effect.

SMILES	Vaccinia mCherry	HCV inhibitor	LASV entry inh	MARV entry inh	HCMV antiviral	VACV Venus inh
CCC1(C)NC(=O)N(/N=C/c2ccc(C)s2)C1=O (stereo not drawn)	x	-3.2%	x	x	-98.3*	x
COc1cccc(C(c2nnnn2-c2ccc3c(c2)OCCO3)N2CCC(n3c(=O)[nH]c4ccccc43)CC2)c1OC (stereo not drawn)	-14.6%	x	x	x	-97.3*	-21.2%
CCOC(=O)c1ccccc1NC1(c2ccc(OC)cc2)C(=O)c2ccccc2C1=O	-22.0%	x	14.5%[46.1 µM]	x	6.1	-14.0%
CCCCC[C@H](O)/C=C/[C@H]1CCC(=O)[C@@H]1CCCCCCC(=O)N1CCCCC1CO (stereo partly drawn)	i	-26.1%	u	u	-74.3*	-23.9%
CC1(C)N=C(N)N=C(N)N1c1cccc(CC(=O)Nc2ccccc2)c1	-25.8%	x	x	x	-82.0*	u
Cc1[nH]n(-c2cccc3ccccc23)c(=O)c1/C=N/NC(=O)c1cccc([N+](=O)[O-])c1	i	u	-10.0%	u	-100.7*	-11.0%
O=C(CNC(=O)OCc1ccccc1)Nc1ccc(Br)cc1C(=O)c1ccccc1Cl	-5.7%	8.91µM*	0.6%	u	-12.5	-24.9%
CCN(CC)S(=O)(=O)c1ccc(C(=O)NCCc2cc3c(OC)ccc(OC)c3[nH]c2=O)cc1	-15.6%	u	u	u	-30.2	-8.2%
Cc1ccccc1-c1ncc(CN2CCC(CO)(CCCc3ccccc3)CC2)cn1	x	u	x	x	-64.2*	x
CC1(C)N=C(N)N=C(N)N1c1ccc(OCC(=O)N2CCOCC2)cc1	i	x	x	x	-39.9	-17.2%
Oc1cccc2ccc[n+](CC(O)Cn3c4ccccc4c4ccccc43)c12 (stereo not drawn)	-8.7%	22.4µM*	u	u	-21.4	u
Cc1ccc2oc(-c3ccc(NC(=O)c4oc5ccc(Cl)cc5c4C)cc3)nc2c1	-9.2%	x	3.9%[46.1 µM]	x	30.4	1.0%
CCOc1ccc(/C=C/c2ccc3ccccc3[n+]2C)cc1OCC	-29.6%	x	x	x	x	-17.3%
CCN(CC)CCNCC(=O)Nc1ccc(Cl)cc1C(=O)c1ccccc1	-15.9%	-29.4%	1.9%	-21.3%	29.6	-12.8%
Oc1c(CNc2ccccc2)cc(COCc2ccccc2)c2cccnc12	x	x	x	x	-99.5*	x
CC(O)(c1ccncc1)c1nc(-c2cccc(C(F)(F)F)c2)cs1 (stereo not drawn)	-3.2%	x	x	x	-69.2*	-27.2%
Cc1ccc(CNC(=O)c2cccc(Nc3nc4ccccc4n4nnnc34)c2)cc1	6.31µM*	x	u	1.1%[46.1 µM]	10.0	7.94µM*
Cc1ccc(OCCCc2c(C)n[nH]c2C)cc1	-8.4%	-28.5%	-9.5%[46.1 µM]	u	u	-17.8%
O=C(CN1CCN(Cc2ccc(F)cc2Cl)S1(=O)=O)Nc1ccc(F)cc1	-20.4%	x	17.9%[46.1 µM]	x	0.0	-17.6%
CCc1ccc(NC(=O)Cn2cnc3sc(C)c(S(=O)(=O)N4CCC(C)CC4)c3c2=O)cc1	-14.3%	x	13.8%[46.1 µM]	u	-4.0	-12.6%
N/C(=N/O)c1ccccc1N1CCC(Cc2ccccc2)CC1	x	4.0%	x	x	-90.7*	x
CCCC(C)C1(CC)C(=O)NC(=Nc2ccc(OC)cc2)NC1=O (stereo not drawn)	-7.3%	u	18.4%	2.1%	-60.1*	-15.9%
Cc1cc(NC(=O)C(C)SCC(=O)OCC(=O)N(C)c2ccccc2)no1 (stereo not drawn)	i	-0.9%	16.6%	u	-28.5	-0.5%
O=C(N/N=C/c1ccc(-c2ccc([N+](=O)[O-])cc2)o1)C(O)c1ccccc1 (stereo not drawn)	u	u	-17.4%	u	-26.2	-6.4%
CCCc1nc2ccccc2c(C(=O)OCC(=O)Nc2cccc(S(=O)(=O)N3CCOCC3)c2)c1CC	x	8.91µM*	18.3µM*	u	-0.4	x
SMILES	Vaccinia mCherry	HCV inhibitor	LASV entry inh	MARV entry inh	HCMV antiviral	VACV Venus inh
C[C@H]1[C@@H](NS(=O)(=O)c2cn(C)cn2)CC[C@@]23CCCN2C(=O)CCC[C@@H]13	x	x	x	x	-101.7*	x
Cc1cccc(NC(=O)c2sc(-n3nc(C)c(CCC(C)C)c3C)nc2C)c1C	-6.3%	x	-1.4%[46.1 µM]	2.0%[46.1 µM]	-1.2	3.0%
CC(C)c1nn2c(=O)cc(COC(=O)c3ccc(NC(=O)c4cccs4)cc3)nc2s1	-6.5%	x	15.0%[46.1 µM]	x	-20.7	-19.5%
Cc1[nH]n(-c2ccccc2)c(=O)c1/C=N/NC(=O)c1cccc([N+](=O)[O-])c1	x	2.0%	u	u	-104.2*	-7.7%
Cc1cc(Br)c2nc(-c3cccc(Br)c3)c(Cc3cccc(Cl)c3)n2c1	x	x	x	x	111.3	x
O=C(COc1ccccc1)N/N=C/c1ccc([N+](=O)[O-])o1	x	3.1%	x	x	-71.0*	x
CN(/N=C/c1ccc([N+](=O)[O-])o1)c1ccccc1	-16.3%	-5.9%	-14.3%	-25.0%[46.1 µM]	-78.0*	0.1%
CCCCOc1ccc(C(=O)OC2CC(C)N(C)CC2C)cc1 (stereo not drawn)	-23.4%	4.47µM*	3.3%	u	1.6	-17.2%
COC(=O)C1[C@H]2[C@@H]3[C@H](c4ccc(C)o4)Nc4ccc(Cl)cc4[C@@H]3N(C(=O)OC(C)(C)C)[C@@H]12 (stereo partly drawn)	x	x	x	x	-35.8	x
Cc1cccc(-c2ncc(CN3CCN(C4CCCC4)C(CCO)C3)cn2)c1 (stereo not drawn)	-7.9%	-51.9%	-17.1%	u	-9.1	-17.3%
CCCc1nc2ccccc2c(C(=O)OCC(=O)Nc2ccc(S(=O)(=O)N3CCOCC3)cc2)c1CC	x	8.91µM*	u	u	30.2	x
O=C(CCc1cn(Cc2ccccc2Cl)c2ccccc12)NC1CCCCC1	-14.5%	x	-28.5%[46.1 µM]	x	-72.1*	-11.0%
CN(C)CCCNCC(=O)Nc1ccc(Cl)cc1C(=O)c1ccccc1	-8.3%	u	-19.2%[46.1 µM]	11.2µM*	-3.6	-9.5%
O=C(COC(=O)c1ccc(O)cc1)Nc1ccc(S(=O)(=O)N2CCOCC2)cc1	x	-1.0%	x	x	9.2	x
CCOC(=O)c1cccc(N2C(N)=NC(N)=NC2(C)C)c1	x	-5.8%	16.1%	12.1%	u	-4.7%
COc1cccc(NC(=O)C2CCC(CNS(=O)(=O)c3csc(C(N)=O)c3)CC2)c1 (stereo not drawn)	-14.0%	x	8.0%[46.1 µM]	x	4.3	-3.4%
CCn1c(=O)n(-c2ccc3c(c2)OCO3)c2nc(-c3ccc(C(C)C)cc3)nc(C(N)=O)c21	-17.9%	x	u	33.3%[46.1 µM]	-1.8	-14.6%
CC(=O)N(Cc1cc(=O)[nH]c2ccccc12)c1ccccc1C	-9.4%	14.0%	u	u	-1.9	-6.7%
CCCCOc1ccc(C(C)NC(=O)c2cccc(Nc3nc4ccccc4n4nnnc34)c2)cc1 (stereo not drawn)	u	x	-0.5%[46.1 µM]	x	-98.3*	u
